Assay results reported in PubChem BioAssay AID1851 (National Center for Advancing Translational Sciences (NCATS), 2009).
Hit rate of the full screen: of about 16,000 compounds, about 5,800 (36%) were called active. Not shown: some 23% with an inconclusive outcome. The list shows a part of the results. Unmarked numbers belong to inactive results. The call rests on the fitted dose curve; in most records, active means well fitted curve in the direction sought with a large enough effect; inconclusive means small, poorly fitted or top-dose-only effect, or effect the other way; inactive means no such curve, though single readings can be large or run the other way.

Target: Cytochrome P450 2C19 (Homo sapiens) (UniProt P33261)
Sequence (P33261 whole entry, looked up): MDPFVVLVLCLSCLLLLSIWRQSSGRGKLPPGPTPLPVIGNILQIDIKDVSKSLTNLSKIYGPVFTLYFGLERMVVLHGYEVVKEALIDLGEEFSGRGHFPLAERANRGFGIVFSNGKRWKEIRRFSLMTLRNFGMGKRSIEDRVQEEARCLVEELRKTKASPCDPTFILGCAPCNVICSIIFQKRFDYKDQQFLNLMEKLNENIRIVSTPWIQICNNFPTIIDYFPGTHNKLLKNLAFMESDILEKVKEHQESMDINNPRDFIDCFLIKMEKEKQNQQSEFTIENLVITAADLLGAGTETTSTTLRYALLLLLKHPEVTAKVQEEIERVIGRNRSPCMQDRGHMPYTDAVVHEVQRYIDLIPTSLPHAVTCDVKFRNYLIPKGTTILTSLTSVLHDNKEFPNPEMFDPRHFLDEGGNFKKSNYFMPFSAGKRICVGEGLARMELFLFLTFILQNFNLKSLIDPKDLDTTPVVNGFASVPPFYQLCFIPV
Experiment: Cytochrome panel assay with activity outcomes
Settings: recombinant CYP, pro-luciferin dealkylation, luminescence, p450-cyp2c19; series mostly up to 57.1 µM
On the % scale 0 is the no-effect control and ±100 the full control effect.

| SMILES | AC50 | activity, negative = inhibition |
| --- | --- | --- |
| O=C(Nc1cccc(F)c1)N1CC2(CCN(C(=O)Oc3ccccc3)CC2)C1 | inactive |  |
| CCCCn1c(O)c(C(CC)=NCc2ccc(F)cc2)c(=O)[nH]c1=O | 7.08 µM (active) |  |
| O=[N+]([O-])c1ccc(S(=O)(=O)Cc2ccccc2)c([N+](=O)[O-])c1 | 2 µM (active) |  |
| CN(CCc1ccc(Cl)c(Cl)c1)[C@H]1CCCC[C@H]1N1CCCC1 | 15.8 µM (active) |  |
| N#Cc1ccc(CN2CCCC3(CCN(C(=O)Oc4ccccc4)CC3)C2)cc1 | inactive |  |
| COCC(=O)N1CCC2(CCCN(Cc3ccncc3)C2)CC1 | inactive |  |
| CC1=CC(=O)C2=C(C)C[C@@H](O)[C@@H]3[C@@H](OC(=O)[C@H]3C)[C@H]12 |  | -9.8% [at 25.6 µM] |
| CC[N+](C)(C)c1cccc(O)c1 |  | -25.1% [at 25.6 µM] |
| C[N+]12CCC(CC1)[C@@H](OC(=O)C(O)(c1ccccc1)c1ccccc1)C2 |  | -15.4% [at 25.6 µM] |
| Cc1c([C@@H](C)[C@H]2NC[C@H](C)C[C@@H]2O)ccc2c1C[C@@H]1[C@H]2CC=C2C[C@@H](O)CC[C@@]21C |  | 26.3% [at 11.4 µM] |
| Cc1cccc([C@H](C)c2cnc[nH]2)c1C | 5.01 µM (active) |  |
| COc1ccccc1CN1CC[C@@]2(CCCN(C(=O)Oc3ccccc3)C2)C1 | inactive |  |
| CCn1cc(C(=O)O)c(=O)c2cc3c(cc21)OCO3 | inactive |  |
| CCOC(=O)c1ncn2c1[C@H]1CCCN1C(=O)c1cc(OC)ccc1-2 | inactive |  |
| O=C(COc1ccc2ccccc2c1)N1CCN(CC2CC3C=CC2C3)CC1 (stereo not given) | 10 µM (active) |  |
| COc1cc2c(cc1OC)[C@]13CC[N@+]4(C)CC5=CCO[C@H]6CC(=O)N2[C@@H]1[C@@H]6[C@@H]5C[C@]34O |  | -1.84% [at 11.4 µM] |
| CN1[C@@H]2CC[C@H]1CC(O)C2 (stereo not given in full) | inactive |  |
| CN1C(=O)CCS(=O)(=O)[C@@H]1c1ccc(Cl)cc1 | inactive |  |
| CN1CC[C@@]2(CCCN(C(=O)c3ccco3)C2)C1 | inactive |  |
| NC(N)=NS(=O)(=O)c1ccc(N)cc1 | inactive |  |
| COc1ccc(C[C@H]2c3cc(OC)c(OC)cc3CCN2C)cc1OC |  | -22.8% [at 25.6 µM] |
| CC(C)[C@H](CO)Nc1nc(Nc2cccc(Cl)c2)c2ncn(C(C)C)c2n1 | inactive |  |
| CC(=O)O/C(=C1/C[C@H]2[C@@H]3CC=C4C[C@@H](OC(C)=O)CC[C@]4(C)[C@@H]3CC[C@]2(C)C1=O)C(F)(F)F |  | 10.6% [at 11.4 µM] |

| SMILES | AC50 | activity, negative = inhibition |
| --- | --- | --- |
| Cc1ccc2c(c1)N(CCC(=O)N1CCC3(CC1)OCCO3)C(=O)C(C)O2 (stereo not given) | 0.708 µM (active) |  |
| C[C@@H](Cc1cccc(C(F)(F)F)c1)NCCCc1ccccc1 | 1.26 µM (active) |  |
| O=C(Oc1ccccc1)N1CCC2(CCN(Cc3ccccc3)CC2)CC1 | inactive |  |
| C#CCN[C@@H](C)Cc1ccccc1 | inactive |  |
| C[C@H]1CCCC=CC2C[C@H](O)C[C@@H]2[C@H](O)/C=C\C(=O)O1 (stereo not given in full) | inactive |  |
| COC(=O)[C@@]1(Cc2ccc(F)cc2)[C@H]2c3cc(C(=O)N(C)C)[nH]c3C[C@H]2CN1C(=O)c1ccccc1 | 20 µM (active) |  |
| Nc1ccccc1O.O.O=C(O)[C@H]1[O][Sb][O][C@H]1C(=O)O |  | 16.1% [at 11.4 µM] |
| C=CCN1CCC2(C)c3cc(O)ccc3C[C@H]1[C@H]2C | inactive |  |
| CC[C@H](CO)NC(=O)[C@@H]1C=C2c3cccc4c3c(cn4C)C[C@@H]2N(C)C1 | inactive |  |
| C/C(O)=C(/C#N)C(=O)Nc1cc(Br)ccc1Br | inactive |  |
| CC[N@+]1(C)CCC[C@@H](OC(=O)C(O)(c2ccccc2)c2ccccc2)C1 | inactive |  |
| c1ccc([C@H]2CNCc3ccccc32)cc1 | inactive |  |
| COc1ccc2c(c[n+](C)c3c4cc5c(cc4ccc23)OCO5)c1OC | 10 µM (active) |  |
| CC(C)N(CC[C@@](C(N)=O)(c1ccccc1)c1ccccn1)C(C)C | inactive |  |
| O=S(=O)(O)/C(=C\c1ccccc1)c1ccccc1 (tested in a mixture with another compound) |  | -40.3% [at 11.4 µM] |
| COc1cccc(-n2c(O)c(C=NCCN3CCOCC3)c(=O)[nH]c2=O)c1 | inactive |  |
| Cn1c(=O)c2[nH]cnc2n(C)c1=O.[CH2-][C@H](Cc1cccc2cc(C(=O)O)c(=O)oc12)OC.[Hg].[OH-] |  | 27.4% [at 11.4 µM] |
| CC(=NCc1ccco1)c1c(O)n(-c2ccccc2)c(=O)[nH]c1=O | 10 µM (active) |  |
| Ic1ccccc1CN[C@@H]1C2CCN(CC2)[C@H]1C(c1ccccc1)c1ccccc1 | inactive |  |
| Cn1c[n+](C)cc1C(O)c1ccccc1 (stereo not given) | inactive |  |
| COc1ccc2c3c1O[C@@H]1C(=O)CC[C@@]4(O)[C@@H](C2)N(CC2CC2)CC[C@]314 | inactive |  |
| C[C@@H]1O[C@@H](O[C@H]2C[C@@H](O)[C@]3(CO)[C@@H]4[C@@H](O)C[C@]5(C)[C@H](C6=CC(=O)OC6)CC[C@@]5(O)[C@H]4CC[C@@]3(O)C2)[C@H](O)[C@H](O)[C@@H]1O | inactive |  |
